This is an account of results in PubChem BioAssay AID540317 (National Center for Advancing Translational Sciences (NCATS), 2011).

Hit rate of the full screen: of about 390,000 compounds, about 2,200 (0.56%) were called active. Inconclusive results (about 3%) are left out. The call rests on the fitted dose curve; in most records, active means well fitted inhibition curve with a large enough effect; inconclusive means small, poorly fitted or top-dose-only effect; inactive means no such curve, though single readings can be large or run the other way. The list comes from a sample in which actives are over-represented; it also holds similar structures and randomly drawn compounds. A call without a number means that no potency is given here.
Potency means the concentration at half of the fitted maximal effect.

For this test, the target named is Chromobox protein homolog 1 (Homo sapiens) (UniProt P83916). The experiment in a line: HTS for Inhibitors of HP1-beta Chromodomain Interactions with Methylated Histone Tails. Further: nearly all actives have a fitted effect of over 70% in size. The settings on record: AlphaScreen HP1-beta / biotin-H3K9me3 peptide binding; series mostly up to 114 µM. From the text: As our understanding of epigenetics expands, it is becoming clear that players in this field are potential targets for drug development. This area of epigenetic therapy has established applications for the treatment of cancer and neurological diseases. We have been involved in this field for a number of years and have performed high-throughput screens to identify the first small molecule inhibitors of protein methyltransferases. These methyltransferases target multiple substrates, and thus regulate many arms of an epigenetic pathway. The methylation of different substrates often generates docking sites for effector proteins that harbor binding domains (chromo, tudor, PHD, MBT and ANK repeats). It has been proposed that the binding sites generated for different proteins by these post-translational modifcations mediate downstream effects on chromatin. Consistent with this theory, di- and tri-methylation of histone H3K9 facilitates the binding of heterochromatin protein HP1. The HP1 protein harbors a chromodomain that is responsible for the methyl-dependent interaction between HP1 and lysine 9 of histone H3. HP1 was first described in flies as a heterochromatin associated protein that can regulate gene silencing. It harbors a chromodomain that binds H3K9me3. In addition, it harbors a chromoshadow domain that interacts with a large number of proteins that are involved in heterochromatin formation and gene repression. There are three highly related HP1 isoforms. All three variants are associated with pericentric heterochromatin and it is not clear whether they have specific or redundant functions. MPP8 is also involved in the repression of gene in euchromatic regions (unpublished data) and like HP1 its chromodomain binds H3K9me3. MPP8 harbors an ankyrin repeat region that is likely involved in binding and recruiting interacting proteins with transcriptional repressive function, much like the chromoshadow domain of HP1 does. We hypothesize that by inhibiting specific protein-protein interactions we will be able to develop compounds that block a single arm of an epigenetic pathway. The specificity attained by blocking a single protein-protein interaction will be far greater than that attained by blocking the enzyme that regulates one of many interactions. Low-affinity protein-protein interactions (Kd in the single- to double-digit micromolar range) such as those discussed here have been very difficult to assay by traditional techniques such as fluorescence polarization or fluorescence resonance energy transfer. We have developed a sensitive chemiluminescence-based assay (Quinn, et al. 2009), which serves as the starting point for this project. The following is a validation assay to identify lead compounds that can block methyl-dependent protein-protein interactions (specifically HP1-beta), which can be used as probes to analyze these methyl-driven interactions and perhaps even developed into targeted epigenetic therapies. NIH Chemical Genomics Center [NCGC] NIH Molecular Libraries Probe Centers Network [MLPCN] MLPCN Grant: DA031087 Assay Submitter (PI): Mark Bedford, University of Texas, Medical Anderson Cancer Center, TX
Chromobox protein homolog 1 (Homo sapiens), sequence (P83916 whole entry, looked up): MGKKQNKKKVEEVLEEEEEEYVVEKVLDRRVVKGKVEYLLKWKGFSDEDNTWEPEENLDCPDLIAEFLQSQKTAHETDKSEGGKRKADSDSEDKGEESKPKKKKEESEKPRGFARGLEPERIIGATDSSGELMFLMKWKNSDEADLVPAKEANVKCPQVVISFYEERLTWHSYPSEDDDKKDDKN
To each well, 2 uL of HP1-beta protein (final 50 nM) and 1 uL biotinylated histone peptide trimethylated at Lys9 [b-H3(1-18)K9me3] (final 50 nM) was added in 1x PBS buffer, pH 7.4, containing 0.01% Tween-20 using a nanoliter dispenser. Formation of a protein-peptide complex proceeded at room temperature for 30 min. A Kalypsys pin-tool was employed to transfer 23 nL of library compound solution in DMSO to each well. Aurintricarboxylic acid (ATA) was used as an intraplate control with a 12-point titration in duplicate. Following a 30 min incubation of the protein-peptide complex with compounds at room temperature, a mixture of 40 ug/mL each streptavidin-coated donor and nickel chelate acceptor AlphaScreen beads (final 10 ug/mL) was added in a 1 uL dispense for a final volume of 4 uL. […]
As to `O=C(NC1=CC(=O)c2ccccc2C1=O)c1ccccc1`, the Potency is 22.4 µM (active).
Then `COc1cccc(CNC(=O)CCc2nc(-c3ccc(C)cc3)no2)c1`, with “inactive”; and `Cc1ccc(-c2ccc(CCC(=O)O)n2-c2ccc(C(N)=O)cc2)cc1`, with “inactive”.
Then `CCCNc1ncnc2c1c(-c1ccccc1)cn2-c1ccc(OCC)cc1`, with “inactive”; and `Cc1cccc(C)c1-n1c(C)cc(/C=C2\C(=O)NN(c3ccccc3)C2=O)c1C`, with 15.8 µM (active).
For the compound `Cc1ccc(-c2onc(C)c2C)cc1S(=O)(=O)Nc1ccccn1`, the Potency result was “inactive”.
Under `COc1ccc(CCNc2ncnc3c2cnn3-c2ccc(C)cc2)cc1` stands “inactive”; under `CC(=O)N1CC[n+]2c(-c3ccc([N+](=O)[O-])cc3)csc21`, 10 µM (active); under `COc1ccc(N(C)C(=O)C2CCN(S(=O)(=O)c3cc(Br)cc4c3N(C(C)=O)CC4)CC2)cc1`, “inactive”.
Then `COC(=O)c1ccccc1NS(=O)(=O)c1ccc2c(c1)CCCN2C(C)=O`, with “inactive”; and `COc1ccc(Cn2c(=O)sc3ccccc32)cc1OC`, with “inactive”; and `Oc1c(CN2CCOCC2)ccc(CN2CCOCC2)c1O`, with 15.8 µM (active).
On to `CC(C)(C)C(=O)OCc1nc(-c2ccc(O)c(O)c2)cs1`, for which the Potency was 70.8 µM (active).
Then `CCCCNC(=O)Cn1c(SCc2cccc(Cl)c2)nc2ccncc21`, with “inactive”; and `CCOc1ccc(NC(=O)c2cc(S(=O)(=O)N3CCCC3)c[nH]2)cc1`, with “inactive”; and `Cc1ccc(Cn2cc(CCC(=O)NCc3ccc(OC(C)C)cc3)c3ccccc32)cc1`, with “inactive”.
Then `COc1ccc(C2CC(O)(c3ccccc3)Oc3cc(C)cc(C)c32)cc1` (stereo not drawn), with “inactive”.
On to `Cc1cc(=O)n(C)c(=O)n1CCCNc1ccccc1`, for which the Potency was 56.2 µM (active).
For the compound `COc1ccc(C(=O)COC(=O)C(O)c2ccccc2)c(OC)c1` (stereo not drawn), the Potency entry is “inactive”.
Then `COc1ccc(/C=C/C(=O)c2cc(Br)ccc(=O)c2O)cc1`, with 50.1 µM (active); and `O=C(Nc1cccc2cccnc12)c1cccc2c(Br)cccc12`, with “inactive”.
For `O=c1ccc2c(-c3ccccc3S(=O)(=O)O)c3ccc(O)c(O)c3oc-2c1O`, the Potency is 1 µM (active).
Consider `CCOC(=O)c1ccccc1NC(=O)c1sc2nc(-c3ccc(F)cc3)cn2c1C`, for which the Potency entry is “inactive”.
As to `COC(=O)CCc1ccccc1S(=O)(=O)N(CCC(=O)OC)Cc1ccccc1`, the Potency entry is “inactive”.
Under `Cc1ccc(Cc2nc3ccccc3nc2SCC(=O)Nc2cccc(C(F)(F)F)c2)cc1` stands “inactive”; under `CCc1ccc(NC(=O)CN2C(=O)CCSc3ccc(S(=O)(=O)N4CCCC4)cc32)cc1`, “inactive”.
With `CCCCCCC1(C)NC(c2ccc3c(c2)OCO3)=CC(c2ccccc2O)N1` (stereo not drawn), the Potency entry is “inactive”.
Then `Cc1cc2nn(-c3ccc(Cl)cc3)nc2cc1NC(=O)C(C)C`, with “inactive”.
In the case of `Cc1ccc(S(=O)(=O)N2CCN(c3nc(-n4cnc5ccccc54)nc4ccccc34)CC2)cc1`, the Potency entry is “inactive”.
Regarding `Cc1nnc(N2CCCC(C(=O)NCCN(C)C)C2)c2nn(-c3ccccc3)c(C)c12` (stereo not drawn), the Potency result is “inactive”.
Under `Cc1n[nH]c(=O)n1-c1ccc(Oc2ccccc2)cc1` stands “inactive”; under `CCc1cnc2c(c1SCC(=O)N1CCC(C)CC1)c(=O)n(C)c(=O)n2C`, “inactive”.
Then `Cc1ccccc1CS(=O)(=O)CC1Nc2ccc(C(=O)NCc3ccc(Cl)cc3)cc2NC1=O` (stereo not drawn), with “inactive”.
Then `COc1ccccc1-c1nnc(C2CCN(C(=O)c3ccc(Cl)cc3)CC2)o1`, with “inactive”; and `COc1ccc(Cl)cc1NC(=O)CN(C)CC(=O)Nc1ccc2c(c1)OCO2`, with “inactive”; and `COc1ccc(CCNC(=O)CCCCn2c(=O)c3ccccc3n(Cc3ccccc3)c2=O)cc1OC`, with “inactive”.
As to `CCOc1ccc(NC(=O)CSc2nnc3c(n2)[nH]c2ccc(S(=O)(=O)N4CCOCC4)cc23)cc1`, the Potency result was “inactive”.
For the compound `CCCC1CCC(=NNC(=S)NCCc2ccccc2)CC1` (stereo not drawn), the Potency is 44.7 µM (active).
As for `N#Cc1cc2[nH]c(=O)c(=O)[nH]c2cc1[N+](=O)[O-]`, the Potency result is “inactive”.
With `Cc1csc(Nc2ccc(Cl)cc2)[n+]1-c1ccc(Cl)cc1`, the Potency is 17.8 µM (active).
As to `COc1cccc(CNC(=O)CSc2c3c(nc4cc(Cl)ccc24)CCCC3)c1`, the Potency result is “inactive”.
Then `OCCN1CCOCCOCCN(CCO)CCN(CCO)CC1`, with “inactive”; and `Oc1c(Br)cc(/C=N/NC(=S)NCC2CCCO2)cc1Br` (stereo not drawn), with “inactive”.
On to `Cc1ccc(CNC(=O)CCc2c(C)nn(-c3ccc(N4CCCC4)nn3)c2C)cc1`, for which the Potency entry is “inactive”.
Consider `O=C(CCc1cn(Cc2ccc(F)cc2)c2ccccc12)NC1CCCCC1`, for which the Potency entry is “inactive”.
Take `CC(C)c1ccc(NS(=O)(=O)c2ccc3[nH]cc(C(=O)NC4CCCC4)c(=O)c3c2)cc1`: the Potency result is “inactive”.
For the compound `CCCNC(=O)C1CCC(Cn2c(=O)c3sccc3n(Cc3ccccc3F)c2=O)CC1` (stereo not drawn), the Potency entry is “inactive”.
For `CC(=O)Nc1ccc(S(=O)(=O)N2CCCC2C(=O)O)cc1` (stereo not drawn), the Potency entry is “inactive”.
Take `CCOc1ccc(Nc2nc3c(S(=O)(=O)c4cccc(Cl)c4)nnn3c3ccsc23)cc1`: the Potency result was “inactive”.
Under `COc1ccc(CNC(=O)CCc2c(C)nn(-c3ccc(N4CCCC4)nn3)c2C)cc1` stands “inactive”; under `CCOC(=O)c1cc2c(=O)n3ccccc3nc2n(CC2CCCO2)c1=NC(=O)c1ccccc1Br` (stereo not drawn), “inactive”.
Then `Cc1ccc(C)c(Cn2c(CCCNC(=O)C3CCCCC3)nc3ccccc32)c1`, with “inactive”; and `COc1cc(/C=C2/SC(=S)N(Cc3ccccc3)C2=O)cc(OC)c1O`, with 20 µM (active); and `Cc1ccc(NC(=O)NC(C)c2c(-n3cccc3)sc(C)c2C)c(C)c1` (stereo not drawn), with “inactive”.
With `COc1ccc(S(=O)(=O)c2c(Nc3cccc(Cl)c3)sc(C(=O)c3ccccc3)c2N)cc1`, the Potency result is “inactive”.
Under `O=C(NCCc1ccccc1)c1cnc2sc(N3CCCC3)nn2c1=O` stands “inactive”; under `Cc1cc(C)cc(NC(=O)c2cnc3sc(N4CCCC4)nn3c2=O)c1`, “inactive”.
Then `CCn1c(SCC(=O)NC2CC2)nnc1-c1ccncc1`, with “inactive”; and `O=C1Nc2ccc(Br)cc2/C1=N/N=C/C1=C(N2CCOCC2)C(=C\c2ccccc2)/CC1`, with 5.62 µM (active).
For the compound `CCCN1CCC(=O)N(C(CSc2ccc(OC)cc2)Cc2ccccc2)CC1` (stereo not drawn), the Potency result is “inactive”.
Turning to `COc1ccc(OC)c(NC(=O)CSC2=Nc3ccccc3C3=NC(CC(=O)NCc4ccc(F)cc4)C(=O)N23)c1` (stereo not drawn), the Potency result was “inactive”.
On to `O=C(CN1CCN(c2ncc(C(F)(F)F)cc2Cl)CC1)Nc1ccc2c(c1)OCO2`, for which the Potency result was “inactive”.
Then `C=C1CCN(C(CC(C)C)C(=O)NCc2cc(OC)c(OC)c(OC)c2)S(=O)(=O)c2ccccc21` (stereo not drawn), with “inactive”.
